Reference: PubChem BioAssay (NCI)
Compounds without any hit were thinned out: in the full panel of roughly 83,000, 20% have a hit.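 How to read the values: 0–100, growth inhibition (40 = 60% inhibited); 0, no net growth; -100 to 0, cell death (-40 = 40% of starting cells died; -100 = all dead).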 Active and inactive are the calls of the source. Rule for the calls: active = growth percent below 10; inactive = the rest.

Key:
Assay in all cases: NCI-60 one-dose screen, 48 h (100 = growth as untreated, 0 = no growth, -100 = all killed)
Conditions in all cases: 10 µM unless noted
DU-145 prostate = tested on: DU-145 prostate
K-562 leukemia = tested on: K-562 leukemia
MALME-3M melanoma = tested on: MALME-3M melanoma
MDA-MB-231 breast = tested on: MDA-MB-231 breast
RXF 393 renal = tested on: RXF 393 renal
SF-268 CNS = tested on: SF-268 CNS
SF-295 CNS = tested on: SF-295 CNS
SF-539 CNS = tested on: SF-539 CNS
UACC-257 melanoma = tested on: UACC-257 melanoma
M14 melanoma = tested on: M14 melanoma

Compound | growth (DU-145 prostate) | growth (K-562 leukemia) | growth (MALME-3M melanoma) | growth (MDA-MB-231 breast) | growth (RXF 393 renal) | growth (SF-268 CNS) | growth (SF-295 CNS) | growth (SF-539 CNS) | growth (UACC-257 melanoma) | growth (M14 melanoma)
CN1CCN(CCNc2nc(-c3cccc(NS(=O)(=O)c4cccc5c(N(C)C)cccc45)c3)cs2)CC1 | 81.8% (inactive) | 10.6% (inactive) | 44% (inactive) | 64.8% (inactive) | 61.6% (inactive) | 82.7% (inactive) | 42.6% (inactive) | 68.1% (inactive) | 53.9% (inactive) | 62.9% (inactive)
Clc1cccc(/C=N/Nc2nc(N/N=C/c3cccc(Cl)c3)nc(N3CCCCC3)n2)c1 | 94.6% (inactive) | 83% (inactive) | 109% (inactive) | 116% (inactive) | 93.4% (inactive) | 92% (inactive) | 93% (inactive) | 105% (inactive) | 111% (inactive) | 95.3% (inactive)
CC1(C)CC[C@]2(C(=O)NCCCCCCN(CCCN)CCCN)CC[C@]3(C)C(=CC[C@@H]4[C@@]5(C)CC[C@H](O)C(C)(C)[C@@H]5CC[C@]43C)[C@@H]2C1 | 107% (inactive) | 109% (inactive) | 103% (inactive) | 93.7% (inactive) | 113% (inactive) | 97.2% (inactive) | 105% (inactive) | 102% (inactive) | 97.6% (inactive) | 105% (inactive)
CC(C)[C@H]1c2[nH]c3ccccc3c2C[C@H]2C(=O)N(CCCCCCC(=O)NO)CC(=O)N12 | 92.4% (inactive) | 60.6% (inactive) | 31.1% (inactive) | 92.5% (inactive) | 87% (inactive) | 107% (inactive) | 95.2% (inactive) | 73.6% (inactive) | 57.7% (inactive) | 82.2% (inactive)
CC(C)(C)OC(=O)NCc1ccc(CNc2c([N+](=O)[O-])cnc3ccccc23)cc1 | 77.4% (inactive) | 28.5% (inactive) | 86.4% (inactive) | 72.8% (inactive) | 105% (inactive) | 77% (inactive) | 33.4% (inactive) | 82.8% (inactive) | 49% (inactive) | 76% (inactive)
O=C(Nc1cc(C(F)(F)F)cc(C(F)(F)F)c1)Nc1ccc2oc(=O)ccc2c1 | 18.3% (inactive) | 13.7% (inactive) | -26.4% (active) | -9.24% (active) | 39.7% (inactive) | 21.1% (inactive) | 0.342% (active) | 21.4% (inactive) | 1.17% (active) | 18.1% (inactive)
O=C(COc1ccc(/C=C2\C(=O)Nc3ccc(F)cc32)cc1)Nc1ccccc1 | 104% (inactive) | 89.6% (inactive) | 102% (inactive) | 104% (inactive) | 120% (inactive) | 95.1% (inactive) | 105% (inactive) | 93.8% (inactive) | 104% (inactive) | 94.4% (inactive)
N#Cc1c(-c2ccc(F)cc2)cc(-c2c[nH]c3ccccc23)nc1-c1c[nH]c2ccccc12 | 106% (inactive) | 105% (inactive) | 102% (inactive) | 102% (inactive) | 112% (inactive) | 101% (inactive) | 103% (inactive) | 100% (inactive) | 107% (inactive) | 97.4% (inactive)
CN1CCN(CC#CCn2c3c(c4ccccc42)C[C@]2(C)[C@H]4CC=C5[C@@H]6CC(C)(C)CC[C@]6(C(=O)N6CCOCC6)CC[C@@]5(C)[C@]4(C)CC[C@H]2C3(C)C)CC1 | 64.8% (inactive) | -23% (active) | 83.3% (inactive) | 43.1% (inactive) | 68.4% (inactive) | 83.5% (inactive) | 99.3% (inactive) | 73.9% (inactive) | 102% (inactive) | 87.7% (inactive)
O=C(/C=C/c1ccc(F)cc1)Nc1cccc2cccnc12 | 107% (inactive) | 101% (inactive) | 100% (inactive) | 100% (inactive) | 110% (inactive) | 104% (inactive) | 111% (inactive) | 102% (inactive) | 114% (inactive) | 98.5% (inactive)
CCc1cc(OC(=O)N2CCC(N3CCCCC3)CC2)ccc1Nc1cc(-c2ccc(-n3cccn3)cc2)[nH]n1 | -26.3% (active) | -17.2% (active) | -6.02% (active) | 59.5% (inactive) | 52.5% (inactive) | 75.9% (inactive) | 62.4% (inactive) | -54.8% (active) | -49.1% (active) | -85.5% (active)
N#Cc1c(-c2cccs2)cc(-c2cnccn2)nc1SCC(=O)N/N=C/c1ccccc1 | 14% (inactive) | 46.5% (inactive) | 4.87% (active) | 46.5% (inactive) | -16.4% (active) | 56.4% (inactive) | 60.9% (inactive) | 56.1% (inactive) | 68.2% (inactive) | 37% (inactive)
CCCCc1nc2c(N)nc3ccccc3c2n1Cc1ccc(OC)cc1 | 83.4% (inactive) | 23.2% (inactive) | 87.6% (inactive) | 75.8% (inactive) | 58.4% (inactive) | 81.1% (inactive) | 56.5% (inactive) | 84.2% (inactive) | 72% (inactive) | 67.3% (inactive)
CN(C)CCNc1ccc2ncc(C#Cc3cncc(C(=O)Nc4ccc(CN5CCN(C)CC5)c(C(F)(F)F)c4)c3)n2n1 | 18.9% (inactive) | 2.29% (active) | 17.4% (inactive) | -18.2% (active) | -75.1% (active) | -50.9% (active) | 45.2% (inactive) | -71.8% (active) | 74.9% (inactive) | 54.1% (inactive)
O=c1oc2ccc(-c3ccc(F)cc3F)cc2c(=O)n1-c1ccc(Br)cc1F | 85.2% (inactive) | 45.4% (inactive) | 61.5% (inactive) | 87% (inactive) | 80.8% (inactive) | 58.6% (inactive) | 77.6% (inactive) | 74.3% (inactive) | 48.1% (inactive) | 80.7% (inactive)
O=C1Nc2cc(Cl)ccc2/C1=C\c1ccc(OCc2ccccc2)cc1 | 101% (inactive) | 93.1% (inactive) | 115% (inactive) | 104% (inactive) | 114% (inactive) | 94.5% (inactive) | 115% (inactive) | 94.5% (inactive) | 116% (inactive) | 96.2% (inactive)
COc1ccc2[nH]cc(-c3nn4cc(-c5ccncc5)nc4s3)c2c1 | 88.8% (inactive) | 28.5% (inactive) | 86.3% (inactive) | 82.3% (inactive) | 96% (inactive) | 86.9% (inactive) | 62.8% (inactive) | 88.3% (inactive) | 109% (inactive) | 82.8% (inactive)
